Each structure is given as a SMILES string. Measured potencies and affinities stand elsewhere.

For 11 compounds, Inhibition results are on record in ChEMBL document CHEMBL4513141, “CO-ADD screening of NIH (USA) - Clinical Collection” (2021).

For the test, the system named is Escherichia coli. The following applies: Concentration 20 uM; ASSAY_TEST Inhibition of Bacterial Growth; detection method Absorption (OD600); MEDIA CAMHB; plate type 384well; NBS; CORNING #3640; time 18 hr.
As to `CN(C)C(=O)Oc1ccc[n+](C)c1.[Br-]` [PYRIDOSTIGMINE BROMIDE], the Inhibition is recorded as -0.78%. The result for `CN(C/C=C/C#CC(C)(C)C)Cc1cccc2ccccc12.Cl` [TERBINAFINE HYDROCHLORIDE] reads 3%. In the case of `NC(Cc1cc(I)c(Oc2ccc(O)c(I)c2)c(I)c1)C(=O)O` (stereo unspecified) [RATHYRONINE] it was 4.17%. In the case of `Cc1ccc(O)c([C@H](CCN(C(C)C)C(C)C)c2ccccc2)c1.O=C(O)C(O)C(O)C(=O)O` [TOLTERODINE TARTRATE], the Inhibition is on record as -0.28%. Take `CC(=CCC1=C(C)C(=O)c2ccccc2C1=O)CCCC(C)CCCC(C)CCCC(C)C` (stereo unspecified): the Inhibition was determined as 5.45%. The result for `CC[C@]1(O)C[C@@H]2CN(CCc3c([nH]c4ccccc34)[C@@](C(=O)OC)(c3cc4c(cc3OC)N(C=O)[C@H]3[C@@](O)(C(=O)OC)[C@H](OC(C)=O)[C@]5(CC)C=CCN6CC[C@]43[C@@H]65)C2)C1.O=S(=O)(O)O` reads -3.68%; that for `C[C@@H]1O[C@@H](OC[C@H]2O[C@@H](Oc3c(-c4ccc(O)c(O)c4)oc4cc(O)cc(O)c4c3=O)[C@H](O)[C@@H](O)[C@@H]2O)[C@H](O)[C@H](O)[C@H]1O` [RUTIN], 2.05%. In the case of `COc1nc(C)nc(Cl)c1NC1=NCCN1.Cl` [MOXONIDINE HYDROCHLORIDE] it was 3.63%. In the case of `O=C1N[C@H](C(=O)O)CS1` [PROCYSTEINE] it was 6.28%; in that of `CCCc1c(OCCCCc2nnn[nH]2)ccc(C(C)=O)c1O` [TOMELUKAST], 7.84%; in that of `CC1(C)S[C@@H]2[C@H](NC(=O)[C@H](N)c3ccc(O)cc3)C(=O)N2[C@H]1C(=O)O` [AMOXICILLIN], 7.14%.

As a reminder, the Inhibition is the relative decrease from the control value, in per cent.
